Source: the supplement of paper PMC6555819

Columns and labels:
Experiment in all cases: PBM binding z-score (relative to random genomic background probes); higher = stronger binding; sequences stand for … in GC…GCGATTGACAGCGTAGAATGAAGG
[1] = test system: FXR:RXRa (NR concentration 270 nM, RXRa partner concentration 90 nM)
How it was run: (§1)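 Scanned fluorescence from custom Agilent 4×180K protein-binding microarrays was regression-normalized. Binding z-scores use random background probes as reference. Ligand-free nuclear receptor dimers were incubated on the arrays for 1 h and detected with antibodies against each partner (one per run).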

[2] = test system: LXRa:RXRa (NR concentration 270 nM, RXRa partner concentration 90 nM)
How it was run: as §1

[3] = test system: LXRa homodimer (NR concentration 270 nM)
How it was run: as §1

[4] = test system: LXRb:RXRa (NR concentration 270 nM, RXRa partner concentration 90 nM)
How it was run: as §1

[5] = test system: LXRb homodimer (NR concentration 270 nM)
How it was run: as §1

[6] = test system: PPARa:RXRa (NR concentration 270 nM, RXRa partner concentration 90 nM)
How it was run: as §1

[7] = test system: PPARg:RXRa (NR concentration 180 nM, RXRa partner concentration 90 nM)
How it was run: as §1

[8] = test system: PPARg:RXRa 270nM:90nM, anti-RXR (NR concentration 270 nM, RXRa partner concentration 90 nM)
How it was run: as §1

[9] = test system: PPARg:RXRa 30nM:10nM, anti-RXR (NR concentration 30 nM, RXRa partner concentration 10 nM)
How it was run: as §1

[10] = test system: PPARg:RXRa 90nM:30nM, anti-RXR (NR concentration 90 nM, RXRa partner concentration 30 nM)
How it was run: as §1

[11] = test system: PPARg:RXRa DBDmut IVT, anti-RXR (DBD mutation: RXRa K156A/R161A, NR concentration 270 nM, RXRa partner concentration 90 nM)
How it was run: as §1

[12] = test system: PPARg:RXRa IVT, anti-PPARg (NR concentration 270 nM, RXRa partner concentration 90 nM)
How it was run: as §1

[13] = test system: PPARg DBDmut:RXRa IVT, anti-PPARg (DBD mutation: PPARg1 K132A/R137A, NR concentration 270 nM, RXRa partner concentration 90 nM)
How it was run: as §1

[14] = test system: PPARg DBDmut IVT, anti-PPARg (DBD mutation: PPARg1 K132A/R137A, NR concentration 270 nM)
How it was run: as §1

[15] = test system: PPARg homodimer (NR concentration 180 nM)
How it was run: as §1

[16] = test system: PXR:RXRa (NR concentration 270 nM, RXRa partner concentration 90 nM)
How it was run: as §1

[17] = test system: PXR homodimer (NR concentration 270 nM)
How it was run: as §1

[18] = test system: RARa:RXR (NR concentration 270 nM, RXRa partner concentration 90 nM)
How it was run: as §1

[19] = test system: RARa homodimer (NR concentration 270 nM)
How it was run: as §1

[20] = test system: RARb:RXRa (NR concentration 270 nM, RXRa partner concentration 90 nM)
How it was run: as §1

| Sequence | PBM binding z-score [1] | PBM binding z-score [2] | PBM binding z-score [3] | PBM binding z-score [4] | PBM binding z-score [5] | PBM binding z-score [6] | PBM binding z-score [7] | PBM binding z-score [8] | PBM binding z-score [9] | PBM binding z-score [10] | PBM binding z-score [11] | PBM binding z-score [12] | PBM binding z-score [13] | PBM binding z-score [14] | PBM binding z-score [15] | PBM binding z-score [16] | PBM binding z-score [17] | PBM binding z-score [18] | PBM binding z-score [19] | PBM binding z-score [20] |
| --- | --- | --- | --- | --- | --- | --- | --- | --- | --- | --- | --- | --- | --- | --- | --- | --- | --- | --- | --- | --- |
| TGAATGAGTTTAAAGATCAGGGAACGTGGCGTCG | -0.0413 | 0.111 | -0.578 | -0.0738 | 0.209 | 0.791 | 0.824 | 1.77 | 1.35 | 1.46 | -0.728 | -0.0345 | 0.667 | -0.281 | 0.122 | 0.802 | 0.782 | 0.485 | 0.41 | 0.682 |
| TGAATGAGGTTACAAGATCAGGGAACGTTGCAAA | 1.8 | 1.28 | -0.302 | 1.34 | -0.31 | 3.09 | 2.14 | 2.54 | 1.05 | 1.65 | 1.92 | 3.07 | 0.903 | 1 | 0.112 | 0.754 | -0.231 | 1.68 | 0.0919 | 1.73 |
| TCATAGAGGTAAATGCTAGGTGAAAGTCCGATCT | 0.371 | 1.08 | -0.125 | 0.395 | -0.74 | 1.24 | 0.339 | 1.7 | 2.66 | 2.06 | 2.05 | 1.32 | -0.394 | -0.601 | 0.164 | 0.0496 | -0.193 | 0.932 | -0.0762 | 0.439 |
| AGAATGAGGTTACCAAAGATCATGGAAACGCTTG | 2.05 | 6.75 | -0.149 | 3.98 | -0.29 | 3.63 | 2.88 | 2.95 | 1.11 | 2.19 | 3.74 | 3.68 | 0.737 | 0.847 | 0.294 | 1.8 | 0.0925 | 2.58 | 0.108 | 2.11 |
| ATCTCTAGGTAAAAGTTGAGTGAATCCCGAGGAT | 0.0929 | 0.162 | 0.126 | -0.0605 | 0.531 | 2.84 | 4.94 | 6.21 | 5.21 | 6.22 | 2.05 | 2.5 | 1.01 | 1.53 | 0.688 | 0.0685 | 0.147 | 0.3 | 0.494 | 0.471 |
| CAGCCTAGGTCAGGGCCAGGATAGGAGGAACGTT | 1.84 | 0.87 | -0.49 | 0.522 | -1.06 | 2.04 | 0.835 | 1.15 | -0.0382 | 0.556 | 1.16 | 1.82 | -0.747 | -1.27 | 0.00488 | 0.262 | -0.967 | 0.879 | -0.655 | 3.49 |
| CCTCGGAGGACAACAGGAGCTCAGAGCTGCCAGA | -0.156 | -0.474 | -0.523 | -0.921 | -0.933 | -0.767 | -0.107 | -1 | -0.714 | -0.999 | 0.0652 | -0.614 | -1.06 | -2.08 | -0.744 | -0.836 | -0.522 | -0.894 | -0.387 | 0.83 |
| GCATATAGCTAATACAAGGTGAAAGTCCGATTGT | -0.158 | -0.177 | 0.202 | -0.0693 | -0.0357 | 0.477 | 0.487 | 0.425 | -0.0371 | 0.33 | 0.11 | 0.315 | 0.87 | -0.0254 | 0.259 | 0.262 | 0.241 | 0.651 | 0.533 | 0.107 |
| AGAATGAGGTTATACGTAGATCAGGTAAGAAAGT | 2.3 | 2.13 | 0.183 | 1.72 | -0.0403 | 3.17 | 2.14 | 2.25 | 0.708 | 1.53 | 4.3 | 2.28 | 1.26 | 0.947 | 0.811 | 1.23 | 0.571 | 2 | 0.262 | 1.52 |
| CAAACTAGGTCACATAGGTCAAAGTCCGTGCGTA | 6.12 | 5.33 | 4.86 | 5.05 | 1.48 | 5.74 | 9.47 | 7.44 | 6.05 | 7.51 | 8.33 | 8.57 | 3 | 4.3 | 4.12 | 5.04 | 4 | 5.51 | 2.09 | 4.7 |
| AGAATGAGGTTATACGTAGATCAGGGCAGAAAGT | 2.33 | 1.89 | 0.241 | 1.77 | -0.0553 | 3.17 | 1.83 | 2.15 | 0.79 | 1.41 | 4.01 | 2.15 | 0.485 | 0.402 | 0.774 | 1.45 | 1.34 | 1.82 | 0.705 | 1.51 |
| CCTTACGGGTCACGAGGTTATAGCTCGACGAGCG | 6.98 | 4.79 | 0.064 | 3.92 | 0.048 | 6.3 | 7.52 | 6.72 | 3.42 | 5.91 | 3.64 | 5.56 | 3.54 | 1.04 | 3.72 | 4.94 | -0.0531 | 6.5 | 1.15 | 4.36 |
| AACGAAAGGTCGTGAGGTGAGTATACAGAAAGGC | 5.67 | 4.36 | 0.174 | 3.32 | -0.0859 | 5.07 | 4.41 | 4.6 | 1.54 | 3.21 | 0.775 | 2.28 | 0.36 | 0.0984 | 1.96 | 3.37 | 0.132 | 4.22 | 0.704 | 4.04 |
| ATCTCTAGGTAACGTTCAGTGAAAGATCGATAGA | 0.596 | 0.51 | -0.179 | 0.297 | 0.462 | 0.836 | 0.58 | 0.792 | 0.317 | 0.669 | 3.29 | 2.87 | 1.78 | 1.73 | 0.504 | 0.0439 | 0.0107 | 0.445 | 0.865 | 0.556 |
| TCAGACAGGTGAAGGTAACTCAGGTACGCAGTCG | 0.942 | 1.82 | -0.0918 | 1.2 | -0.116 | 1.34 | 0.719 | 2.37 | 3.89 | 2.98 | 2.78 | 1.13 | 0.341 | -0.339 | 0.564 | 0.641 | 0.447 | 0.878 | 0.775 | 1.18 |
| GCGACTGGGGCATAGCAGGTTACCATAAGGTTGG | 0.397 | 0.135 | -0.575 | 0.25 | -0.915 | 1.2 | 1.02 | 0.684 | -0.371 | 0.318 | 3.87 | 2.96 | -0.728 | -0.706 | -0.174 | 0.0194 | -0.519 | 0.4 | -0.975 | 0.81 |
| CGTCCAAGGTCAGAGAGGTCAGCGAATGCCGAGT | 6.38 | 5.44 | 3.27 | 4.32 | 0.249 | 5.09 | 4 | 4.67 | 0.981 | 3.07 | 3.1 | 3.68 | -0.551 | -0.132 | 3.56 | 6.27 | 10.9 | 6.31 | 2.51 | 5.22 |
| AATACAGGGGCACTAGGCCAGAGTAGGTACGAAT | -0.0916 | 0.117 | -0.197 | 0.693 | -0.000441 | 1.5 | 2.84 | 2.51 | 0.512 | 1.26 | 2.1 | 3.75 | 0.831 | 0.38 | 0.784 | -0.286 | -0.158 | -0.2 | -0.664 | 1.16 |
| TCATATAGGTAAAAGGTGAAACTCGGTGTGGTAA | 2.3 | 2.26 | 0.259 | 2.39 | 0.198 | 5.64 | 9.08 | 8.59 | 8.64 | 9.69 | 5.96 | 5.4 | 0.902 | 1.04 | 1.99 | 2.27 | 0.443 | 3.48 | 1.82 | 2.26 |
